This passage reports composite z-score, composite Z-score and z-score results from PubChem BioAssay.

Active and inactive are the calls of the source.

The target of one test is Albumin (Bos taurus) (UniProt P02769). The test is described as follows: bovine serum albumin binders on microarray, profiling panel, artefact control for SMM control protein annotation, biochemical, small-molecule microarray, Alexa647 label, 635/667 nm fluorescence (AID 1118).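 Further: score merges 667 nm emission intensity and signal-to-noise per printed compound spot.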 The note with it: BSA-A647 binding, fluorescence 635 nm, higher = more signal.
Test [1] in a line: small-molecule microarray binders of probe aXIP, primary screen, biochemical, NeuroSMM set, 635/667 nm fluorescence (AID 1119).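 Further: probe is the protein aXip251-270 applied at 1 µg/mL to compound-printed slides; binding of probe to printed compounds measured as 667 nm fluorescence plus signal to noise.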 Particulars: higher = more signal, called active from +8 up or from −8 down.
The nature of test [2]: small-molecule binders of probe aNOTCH3, primary screen, biochemical, small-molecule microarray, 635/667 nm fluorescence (AID 1120).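 Further: probe is a biotin-tagged antibody raised against NOTCH3 rather than NOTCH3 protein; score merges spot fluorescence near 667 nm with spot signal to noise.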 The note with it: higher = more signal.
Test [3] is described as follows: small-molecule binders of probe aNOTCH2, primary screen, biochemical, small-molecule microarray, 635/667 nm fluorescence (AID 1121).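 Further: score merges feature fluorescence read at 667 nm with its signal to noise.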 Particulars: higher = more signal.
Test [4] deals with Carbonic anhydrase 2 (Homo sapiens) (UniProt P00918). The test is described as follows: CAII small-molecule binders, profiling panel, biochemical, small-molecule microarray, Alexa647-labelled CAII (AID 1122). Particulars: CAII-A647 binding fluorescence, higher = more signal.
Test [5] is described as follows: COS7 lysate on small-molecule microarray, probe aHis, 635 nm (AID 1123).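 Further: z-score combines 667nm fluorescence intensity with signal-to-noise per printed compound spot.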 The note with it: COS7 cell lysate, fluorescence, higher = more signal.
The nature of test [6]: compound binding in COS7 lysate, probe aLAP1, primary screen, cell lysate, small-molecule microarray (AID 1124).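 Further: lysate comes from COS7 cells expressing LAP1 and is applied at 0.3 µg/mL; score merges spot fluorescence near 667 nm with signal-to-noise over triplicate slides.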 The note with it: probe aLAP1, fluorescence, higher = more signal.
In the next test the test system is Sam68 (KHDRBS1). Description: Sam68 small-molecule binders, primary screen, biochemical, small-molecule microarray, 635 nm fluorescence (AID 1125).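 Further: score merges 667 nm channel intensity with signal to noise over triplicate slides.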 Particulars: small-molecule microarray binding, higher = more signal.
Test [7] concerns Chordin-like protein 2 (CHRDL2). Description: CHRDL2 small-molecule binders, primary screen, biochemical, small-molecule microarray, 635 nm fluorescence (AID 1126).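 Further: printed compound slides probed with Chrdl2 protein at 4 µg/mL for 1 h at 4 C; score merges 667 nm emission intensity with signal to noise over three replicate slides.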 The note with it: small-molecule microarray binding, fluorescence 635 nm; higher = more signal.
The target of test [8] is Concanavalin-A (Canavalia ensiformis) (UniProt P02866). Description: ConA small-molecule binders, primary screen, artefact control for SMM control protein annotation, biochemical, small-molecule microarray, Alexa647 label, 635 nm (AID 1127).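 Further: z combines 667 nm emission intensity with signal-to-noise across three replicate slides.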 Particulars: ConA-A647 binding fluorescence, higher = more signal.
Test [9] can be described thus: anti-His antibody binders, primary screen, artefact control for SMM control protein annotation, biochemical, small-molecule microarray, 635 nm fluorescence (AID 1128).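 Further: score merges feature fluorescence with signal-to-noise for each printed compound spot.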 Particulars: anti-His Alexa647 antibody binding, higher = more signal.
The test system of test [10] is Human papillomavirus type 1a E7 protein (residues 1-88). Description: HPV1a E7 small-molecule binders, primary screen, biochemical, small-molecule microarray, residues 1-88, 635 nm (AID 1129). The note with it: small-molecule microarray binding, fluorescence 635 nm; higher = more signal.
Test [11] deals with Focal adhesion kinase 1 (Homo sapiens) (UniProt Q05397). Description: small-molecule microarray binders of FAK, primary screen, biochemical, 635/667 nm fluorescence, BSA, DTT (AID 1130).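 Further: composite of spot emission at 667 nm and signal to noise over triplicate slides.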 Particulars: PTK2 binding, 635 nm fluorescence, higher = more signal.
Test [12] has as its system Fibrinogen (Alexa647-labelled). The test is described as follows: fibrinogen binders on compound microarrays, profiling panel, artefact control for SMM control-protein annotation, biochemical, small-molecule microarray, 635/667 nm fluorescence (AID 1131).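 Further: z-score merges 667 nm fluorescence with per-spot signal-to-noise over triplicate slides.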 The note with it: fibrinogen-A647 binding fluorescence, higher = more signal.
For test [13], the target named is Follistatin (Homo sapiens) (UniProt P19883). The test is described as follows: follistatin binders on small-molecule microarrays, primary screen, biochemical, small-molecule microarray, 635/667 nm fluorescence (AID 1132). The note with it: FST binding, 635 nm fluorescence, higher = more signal.
In test [14] the target is Fibroblast growth factor 2 (Homo sapiens) (UniProt P09038). Description: FGF2 binders on small-molecule microarrays, primary screen, biochemical, small-molecule microarray, 635/667 nm fluorescence (AID 1133). Particulars: small-molecule microarray binding, FGF2, fluorescence 635/667; higher = more signal.
The nature of test [15]: mitochondrial membrane potential change in A549 cells, profiling panel, cell-based, JC-1 fluorescence, basal, 24 h, 100 nL (AID 1138).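 Further: A549 lung adenocarcinoma cells under basal conditions with no added stimulus; test concentration not given here.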 The note with it: higher = more signal.
For the next test, the system named is Lefty1. Description: Lefty1 binders on small-molecule microarrays, primary screen, biochemical, small-molecule microarray, 635/667 nm fluorescence (AID 1139). The note with it: small-molecule microarray binding, fluorescence 635/667; higher = more signal.
In test [16] the test system is wheat germ agglutinin (Triticum aestivum), Alexa647-labelled. The test is described as follows: wheat germ agglutinin binders on compound microarrays, profiling panel, artefact control for SMM control-protein annotation, biochemical, small-molecule microarray, 635/667 nm fluorescence (AID 1140).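 Further: score merges 667 nm feature emission with signal to noise over triplicate slides.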 The note with it: WGA-A647 binding, 635 nm fluorescence, higher = more signal.

Test [17] deals with Luciferin 4-monooxygenase (Photinus pyralis) (UniProt P08659). Description: firefly luciferase enzyme inhibitors, primary screen, biochemical, luminescence, purified enzyme, 2006 set (AID 1141).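 Further: cell-free assay with purified firefly luciferase at 100 ng per well in PBS; test concentration not given here.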 Particulars: SteadyGlo luminescence, 30 min, higher = more signal, called active from +8 up or from −8 down.
Chain of Luciferin 4-monooxygenase (Photinus pyralis) (P08659 whole entry, looked up): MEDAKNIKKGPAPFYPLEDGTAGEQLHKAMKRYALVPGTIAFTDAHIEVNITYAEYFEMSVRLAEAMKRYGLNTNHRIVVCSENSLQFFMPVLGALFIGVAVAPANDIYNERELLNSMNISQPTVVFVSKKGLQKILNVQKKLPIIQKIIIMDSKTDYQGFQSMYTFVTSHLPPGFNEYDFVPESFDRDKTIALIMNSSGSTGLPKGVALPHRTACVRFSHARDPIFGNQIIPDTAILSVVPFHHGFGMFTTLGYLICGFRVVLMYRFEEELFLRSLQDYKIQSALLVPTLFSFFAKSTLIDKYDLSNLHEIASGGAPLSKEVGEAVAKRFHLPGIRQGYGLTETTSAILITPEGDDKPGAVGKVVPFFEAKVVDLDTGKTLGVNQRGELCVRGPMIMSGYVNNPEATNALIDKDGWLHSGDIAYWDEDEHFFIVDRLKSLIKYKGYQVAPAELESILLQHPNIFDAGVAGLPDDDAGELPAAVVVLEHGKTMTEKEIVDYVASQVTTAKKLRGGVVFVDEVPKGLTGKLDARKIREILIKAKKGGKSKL

Chain of Concanavalin-A (Canavalia ensiformis) (P02866 whole entry, looked up): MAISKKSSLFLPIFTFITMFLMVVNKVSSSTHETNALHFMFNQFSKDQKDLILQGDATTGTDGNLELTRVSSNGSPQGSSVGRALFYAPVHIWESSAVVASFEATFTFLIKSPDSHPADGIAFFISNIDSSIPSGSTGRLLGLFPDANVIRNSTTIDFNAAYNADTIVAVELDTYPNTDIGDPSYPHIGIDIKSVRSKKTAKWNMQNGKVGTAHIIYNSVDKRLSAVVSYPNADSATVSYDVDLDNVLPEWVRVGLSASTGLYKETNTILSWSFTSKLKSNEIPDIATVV
Chain of Fibroblast growth factor 2 (Homo sapiens) (P09038 whole entry, looked up): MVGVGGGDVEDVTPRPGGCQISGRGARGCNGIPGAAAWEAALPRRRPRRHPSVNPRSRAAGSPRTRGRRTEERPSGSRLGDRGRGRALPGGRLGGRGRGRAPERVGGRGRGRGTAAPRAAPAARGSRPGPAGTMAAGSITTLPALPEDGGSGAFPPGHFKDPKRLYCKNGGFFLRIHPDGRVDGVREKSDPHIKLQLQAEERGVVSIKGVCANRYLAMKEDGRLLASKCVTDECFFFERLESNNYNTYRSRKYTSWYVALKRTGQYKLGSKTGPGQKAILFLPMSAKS
Chain of Follistatin (Homo sapiens) (P19883 whole entry, looked up): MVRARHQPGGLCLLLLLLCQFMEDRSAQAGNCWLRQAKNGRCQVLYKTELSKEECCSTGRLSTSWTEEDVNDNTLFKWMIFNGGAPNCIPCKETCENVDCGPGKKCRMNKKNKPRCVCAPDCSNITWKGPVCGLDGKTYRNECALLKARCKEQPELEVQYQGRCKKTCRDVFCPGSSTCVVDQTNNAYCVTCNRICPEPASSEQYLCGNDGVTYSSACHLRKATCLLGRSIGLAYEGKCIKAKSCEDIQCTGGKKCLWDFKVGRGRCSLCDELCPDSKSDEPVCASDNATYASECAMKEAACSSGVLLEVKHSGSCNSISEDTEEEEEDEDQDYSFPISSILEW
Chain of Albumin (Bos taurus) (P02769 whole entry, looked up): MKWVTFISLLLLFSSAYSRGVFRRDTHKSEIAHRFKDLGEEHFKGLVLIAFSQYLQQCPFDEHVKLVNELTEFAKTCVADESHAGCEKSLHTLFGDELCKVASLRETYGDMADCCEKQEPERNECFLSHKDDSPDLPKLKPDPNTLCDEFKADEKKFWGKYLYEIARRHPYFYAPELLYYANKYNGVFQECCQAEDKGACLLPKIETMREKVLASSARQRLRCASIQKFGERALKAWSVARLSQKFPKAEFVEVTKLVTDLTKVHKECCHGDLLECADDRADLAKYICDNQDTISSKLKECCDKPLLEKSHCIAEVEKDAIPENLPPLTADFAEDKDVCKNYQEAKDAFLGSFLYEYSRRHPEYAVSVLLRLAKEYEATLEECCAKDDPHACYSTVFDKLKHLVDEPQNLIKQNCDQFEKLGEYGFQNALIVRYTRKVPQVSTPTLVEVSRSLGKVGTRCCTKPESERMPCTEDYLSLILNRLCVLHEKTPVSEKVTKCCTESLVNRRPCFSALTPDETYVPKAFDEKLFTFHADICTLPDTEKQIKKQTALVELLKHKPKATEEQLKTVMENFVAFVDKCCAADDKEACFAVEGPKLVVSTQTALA
Chain of Focal adhesion kinase 1 (Homo sapiens) (Q05397 whole entry, looked up): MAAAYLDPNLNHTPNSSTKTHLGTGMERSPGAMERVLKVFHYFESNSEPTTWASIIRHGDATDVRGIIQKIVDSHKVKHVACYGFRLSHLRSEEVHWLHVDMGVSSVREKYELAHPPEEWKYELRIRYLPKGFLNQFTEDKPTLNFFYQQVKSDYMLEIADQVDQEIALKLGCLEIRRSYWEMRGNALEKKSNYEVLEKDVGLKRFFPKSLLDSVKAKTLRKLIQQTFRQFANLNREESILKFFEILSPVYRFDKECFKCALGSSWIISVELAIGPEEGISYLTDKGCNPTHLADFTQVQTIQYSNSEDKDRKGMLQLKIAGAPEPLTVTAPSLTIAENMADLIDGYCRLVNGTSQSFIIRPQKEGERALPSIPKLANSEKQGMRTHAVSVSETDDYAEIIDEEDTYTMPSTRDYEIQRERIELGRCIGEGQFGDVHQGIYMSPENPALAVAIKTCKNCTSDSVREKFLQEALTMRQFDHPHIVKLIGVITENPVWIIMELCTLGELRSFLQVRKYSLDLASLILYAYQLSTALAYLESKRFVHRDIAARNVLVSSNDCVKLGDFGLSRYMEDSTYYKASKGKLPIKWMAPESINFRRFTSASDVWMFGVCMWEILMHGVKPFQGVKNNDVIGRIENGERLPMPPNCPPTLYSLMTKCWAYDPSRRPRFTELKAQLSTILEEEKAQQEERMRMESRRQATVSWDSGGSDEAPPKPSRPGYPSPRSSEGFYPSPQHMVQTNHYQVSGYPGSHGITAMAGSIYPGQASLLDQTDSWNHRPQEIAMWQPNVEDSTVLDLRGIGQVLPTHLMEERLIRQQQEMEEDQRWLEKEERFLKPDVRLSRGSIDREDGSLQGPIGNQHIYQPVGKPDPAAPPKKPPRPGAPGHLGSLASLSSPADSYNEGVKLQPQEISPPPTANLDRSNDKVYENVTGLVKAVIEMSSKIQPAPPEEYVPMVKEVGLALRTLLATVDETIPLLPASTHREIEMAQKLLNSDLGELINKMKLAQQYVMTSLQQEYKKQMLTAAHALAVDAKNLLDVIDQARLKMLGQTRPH

For the compound `COCCOC(=O)N1C(=O)[C@@]2(c3ccccc31)[C@H](C(=O)Nc1nc3ccccc3s1)[C@H]1C(=O)O[C@H](c3ccccc3)[C@H](c3ccccc3)N1[C@@H]2c1ccc(OCCO)cc1`, the composite z-score is 0.735 with Albumin (Bos taurus); 0.127 in [2]; -0.169 in test [3]; 0.287 in test [4]; 2.33 in test [5]; 1.39 in test [6]. For the same compound, the composite z-score in the test on Sam68 (KHDRBS1) came out at 1.29; in test [7], 0.594; in test [8], 1.16; in [9], 1.8; in test [10], 1.17; in test [11], 0.462. Further, the composite z-score in [12] amounted to 0.962; in [13], 1.33; in test [14], 0.826; in the test on Lefty1, 1.33; in [16], 0.992. The composite Z-score in [1] is -0.533 (inactive). Also, the z-score is -2.32 in [15] and -2.11 (inactive) in [17].

In the case of `CN1C(=O)C2C=CC(C(O)c3ccccn3)N(Nc3ccccc3)C2C1=O` (stereo not given), the composite z-score with Albumin (Bos taurus) was -0.0756; in test [2], 0.0711; in [3], -0.14; in [4], 0.727; in test [5] it was 0.446; in [6], 0.456. Also, the composite z-score in the test with Sam68 (KHDRBS1) is 0.656; in test [7], 0.288; in test [8] it was 0.37; in [9], 0.621; in test [10], 0.302; in test [11], -0.187. For the same compound, the composite z-score in test [12] is 1.03; in [13] it was 0.563; in test [14], 0.213; with Lefty1, 0.125; in [16], 0.489. Further, the composite Z-score in test [1] is 0.0956 (inactive). Besides, the figures for the z-score in test [15] and in test [17] were -0.633 and -1.12 (inactive), respectively.

Turning to `CC(C)(C)N1CC=CC23O[C@@H]4/C=C\CCCOC(=O)C4[C@H]2C(=O)N(CCO)[C@@H]3C1=O` (stereo not given in full), the composite z-score with Albumin (Bos taurus) is 0.268; in test [2] it was -0.36; in test [3], -0.204; in [4], 0.872; in [5], 0.575; in test [6], 0.29. Moreover, the composite z-score was -0.13 in the test on Sam68 (KHDRBS1); -0.0702 in test [7]; -0.0702 in test [8]; 0.543 in [9]; 0.193 in [10]; 0.19 in test [11]. In addition, the composite z-score in test [12] is -0.233; in test [13] it was -0.993; in test [14] it was -0.57; in the test on Lefty1 it was -0.86; in test [16] it was 0.0851. Also, the composite Z-score in test [1] is 0.103 (inactive). Also, the figures for the z-score in test [15] and in test [17] were -0.913 and 0.885 (inactive), respectively.

As to `[N-]=[N+]=NCc1ccccc1C[C@]1(C(=O)O)N=C(c2ccc(OCCCO)cc2)O[C@H]1c1ccccc1CN=[N+]=[N-]`, the composite z-score is 0.938 in the test with Albumin (Bos taurus); -0.027 in test [2]; -0.011 in test [3]; 0.696 in test [4]; 2.7 in test [5]; 0.513 in test [6]. The composite z-score in the test on Sam68 (KHDRBS1) is 1.34; in test [7] it was -0.69; in test [8], 1.17; in [9] it was 1.25; in [10] it was 1.03; in [11], 0.378. Also, the composite z-score in test [12] is 1.02; in [13], 0.879; in [14], 0.157; in the test with Lefty1 it was -0.8; in test [16], 1.08. Besides, in [1], the composite Z-score was -0.313 (inactive). In addition, the z-score is 0.0653 in test [15] and -1.49 (inactive) in test [17].

As for `Cc1ccc(S[C@]2(C(=O)NCc3ccccc3)CC(=O)N(Cc3ccccc3Cl)[C@@H]2c2ccc(CO)cc2I)cc1`, the composite z-score is 0.451 with Albumin (Bos taurus); -0.275 in test [2]; -0.198 in [3]; 0.721 in test [4]; 0.616 in test [5]; 0.198 in [6]. Moreover, the composite z-score in the test with Sam68 (KHDRBS1) was -0.414; in test [7] it was -1.03; in [8], -0.139; in [9] it was 2.92; in test [10], -0.162; in test [11] it was -0.0602. The composite z-score in test [12] is 0.999; in test [13] it was 0.0508; in test [14], -0.871; in the test on Lefty1, -0.366; in test [16], 0.947. Moreover, in [1], the composite Z-score was -0.422 (inactive). The z-score was 0.00439 in [15] and 0.831 (inactive) in [17].
